Results taken from the supplement of paper PMC10849652.
Of roughly 8,800 targets only a part is listed; those with a hit were picked by preference. About 0.5% of all pairs of compound and target were hits. A number with no mark means an inactive call.

Columns and labels:
Test in all cases: log2 fold change, soluble protein after heating vs DMSO (PISA); higher = thermal stabilisation; K562 lysate, 10 uM; active = over 0.2 and 3.5 SD of the protein, either way, in both replicates (recomputed)
lapatinib = compound: CS(=O)(=O)CCNCc1ccc(-c2ccc3ncnc(Nc4ccc(OCc5cccc(F)c5)c(Cl)c4)c3c2)o1 [lapatinib]
How it was run: (§1)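 Thermal stability, expressed as log-two fold change relative to solvent controls, is given from duplicates. Crude K562 extract in PBS pH 7.4 with 1 mM MgCl2, at 1 mg/mL protein, was treated with 10 μM compound for 30 min and heated in aliquots for 3 min across 48°C-58°C. After pooling, adjustment to 0.5% NP-40 at 4°C and centrifugation at 21,000xg for 90 min, supernatant protein was measured by TMTpro 16plex LC-MS/MS with channel sums equalised.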

pictilisib = compound: CS(=O)(=O)N1CCN(Cc2cc3nc(-c4cccc5[nH]ncc45)nc(N4CCOCC4)c3s2)CC1 [pictilisib]
How it was run: as §1

crizotinib = compound: C[C@@H](Oc1cc(-c2cnn(C3CCNCC3)c2)cnc1N)c1c(Cl)ccc(F)c1Cl [crizotinib]
How it was run: as §1

[1] = compound: C[C@H](C1=CC=C(C=C1)C(=O)NC2=C3C=CNC3=NC=C2)N
How it was run: as §1

duvelisib = compound: C[C@H](Nc1ncnc2nc[nH]c12)c1cc2cccc(Cl)c2c(=O)n1-c1ccccc1 [duvelisib]
How it was run: as §1

gandotinib = compound: Cc1cc(Nc2cc(CN3CCOCC3)c3nc(C)c(Cc4ccc(Cl)cc4F)n3n2)n[nH]1 [gandotinib]
How it was run: as §1

tozasertib = compound: Cc1cc(Nc2cc(N3CCN(C)CC3)nc(Sc3ccc(NC(=O)C4CC4)cc3)n2)n[nH]1 [tozasertib]
How it was run: as §1

doramapimod = compound: Cc1ccc(-n2nc(C(C)(C)C)cc2NC(=O)Nc2ccc(OCCN3CCOCC3)c3ccccc23)cc1 [doramapimod]
How it was run: as §1

bafetinib = compound: Cc1ccc(NC(=O)c2ccc(CN3CC[C@H](N(C)C)C3)c(C(F)(F)F)c2)cc1Nc1nccc(-c2cncnc2)n1 [bafetinib]
How it was run: as §1

[2] = compound: Cc1cccc(CC(=O)N2CCc3c2ccc(-c2cn(C)c4ncnc(N)c24)c3F)n1
How it was run: as §1

Chain of UniProt Q9NZ72 (Q9NZ72 whole entry, looked up): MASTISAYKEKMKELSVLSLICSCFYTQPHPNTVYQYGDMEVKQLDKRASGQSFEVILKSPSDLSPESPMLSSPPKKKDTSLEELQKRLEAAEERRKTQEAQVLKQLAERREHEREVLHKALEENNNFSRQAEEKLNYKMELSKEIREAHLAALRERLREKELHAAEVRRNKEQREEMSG
Chain of UniProt P49675 (P49675 whole entry, looked up): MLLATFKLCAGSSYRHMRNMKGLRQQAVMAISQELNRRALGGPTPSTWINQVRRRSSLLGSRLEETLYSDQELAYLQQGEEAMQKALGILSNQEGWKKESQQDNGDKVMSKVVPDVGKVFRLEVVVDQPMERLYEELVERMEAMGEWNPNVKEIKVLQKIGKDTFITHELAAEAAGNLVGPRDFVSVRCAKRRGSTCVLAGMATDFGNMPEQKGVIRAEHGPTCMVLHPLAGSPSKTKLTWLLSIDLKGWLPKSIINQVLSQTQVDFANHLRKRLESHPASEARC
Chain of UniProt Q96CQ1 (Q96CQ1 whole entry, looked up): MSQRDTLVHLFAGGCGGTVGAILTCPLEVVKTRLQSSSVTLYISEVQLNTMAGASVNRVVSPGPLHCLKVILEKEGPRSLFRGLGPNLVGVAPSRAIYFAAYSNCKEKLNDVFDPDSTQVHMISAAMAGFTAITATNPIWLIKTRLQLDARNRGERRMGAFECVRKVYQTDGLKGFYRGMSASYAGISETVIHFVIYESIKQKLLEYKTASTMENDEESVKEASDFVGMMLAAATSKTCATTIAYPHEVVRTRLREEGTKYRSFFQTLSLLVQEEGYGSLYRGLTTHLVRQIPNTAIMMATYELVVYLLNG
Chain of UniProt Q6NXT4 (Q6NXT4 whole entry, looked up): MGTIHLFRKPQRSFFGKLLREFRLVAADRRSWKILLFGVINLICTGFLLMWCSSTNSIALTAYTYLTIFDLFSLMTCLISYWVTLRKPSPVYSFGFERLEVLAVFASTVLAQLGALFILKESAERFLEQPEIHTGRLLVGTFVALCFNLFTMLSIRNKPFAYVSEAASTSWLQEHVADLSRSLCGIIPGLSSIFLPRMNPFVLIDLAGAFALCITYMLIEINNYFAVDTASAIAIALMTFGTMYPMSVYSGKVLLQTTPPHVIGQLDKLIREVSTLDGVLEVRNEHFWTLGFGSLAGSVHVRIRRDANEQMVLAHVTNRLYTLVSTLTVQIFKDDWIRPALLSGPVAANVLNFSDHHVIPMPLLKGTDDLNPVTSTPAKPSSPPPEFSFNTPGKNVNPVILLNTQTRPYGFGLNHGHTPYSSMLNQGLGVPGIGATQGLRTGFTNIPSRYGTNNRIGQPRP
Chain of UniProt Q07617 (Q07617 whole entry, looked up): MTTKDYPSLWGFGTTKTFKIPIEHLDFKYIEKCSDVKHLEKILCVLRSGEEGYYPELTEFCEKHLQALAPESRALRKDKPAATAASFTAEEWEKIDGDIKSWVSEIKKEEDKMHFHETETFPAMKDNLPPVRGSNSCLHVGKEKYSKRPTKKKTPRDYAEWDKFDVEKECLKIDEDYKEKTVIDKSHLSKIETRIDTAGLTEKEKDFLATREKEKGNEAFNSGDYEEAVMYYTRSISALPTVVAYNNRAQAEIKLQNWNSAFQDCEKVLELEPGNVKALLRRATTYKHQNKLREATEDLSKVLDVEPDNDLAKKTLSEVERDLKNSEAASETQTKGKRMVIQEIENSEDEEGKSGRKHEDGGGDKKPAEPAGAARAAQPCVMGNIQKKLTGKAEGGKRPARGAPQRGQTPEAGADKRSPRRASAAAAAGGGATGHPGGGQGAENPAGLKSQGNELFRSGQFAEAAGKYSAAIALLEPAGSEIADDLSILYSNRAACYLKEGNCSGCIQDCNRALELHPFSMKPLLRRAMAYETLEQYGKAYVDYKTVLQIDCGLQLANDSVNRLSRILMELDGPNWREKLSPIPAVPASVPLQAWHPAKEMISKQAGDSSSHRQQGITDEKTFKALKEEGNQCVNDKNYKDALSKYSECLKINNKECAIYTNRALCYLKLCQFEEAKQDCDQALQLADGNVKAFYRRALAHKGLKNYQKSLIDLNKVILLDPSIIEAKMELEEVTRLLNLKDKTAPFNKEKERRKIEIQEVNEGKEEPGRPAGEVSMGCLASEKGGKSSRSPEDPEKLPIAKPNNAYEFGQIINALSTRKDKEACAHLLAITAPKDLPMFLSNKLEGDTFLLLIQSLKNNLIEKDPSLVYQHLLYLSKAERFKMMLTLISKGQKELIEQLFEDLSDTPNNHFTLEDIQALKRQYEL
Chain of UniProt Q13309 (Q13309 whole entry, looked up): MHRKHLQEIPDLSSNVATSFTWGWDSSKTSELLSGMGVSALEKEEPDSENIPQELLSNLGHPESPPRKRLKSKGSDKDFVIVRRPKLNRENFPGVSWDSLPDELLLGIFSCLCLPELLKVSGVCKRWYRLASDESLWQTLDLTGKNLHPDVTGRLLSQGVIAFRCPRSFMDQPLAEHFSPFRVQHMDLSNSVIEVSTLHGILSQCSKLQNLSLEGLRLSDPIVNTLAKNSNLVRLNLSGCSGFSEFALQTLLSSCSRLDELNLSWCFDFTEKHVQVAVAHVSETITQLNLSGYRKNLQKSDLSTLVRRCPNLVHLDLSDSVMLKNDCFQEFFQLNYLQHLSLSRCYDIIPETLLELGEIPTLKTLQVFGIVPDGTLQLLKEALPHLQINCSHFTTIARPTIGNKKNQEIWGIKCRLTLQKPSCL
Chain of UniProt Q96BD0 (Q96BD0 whole entry, looked up): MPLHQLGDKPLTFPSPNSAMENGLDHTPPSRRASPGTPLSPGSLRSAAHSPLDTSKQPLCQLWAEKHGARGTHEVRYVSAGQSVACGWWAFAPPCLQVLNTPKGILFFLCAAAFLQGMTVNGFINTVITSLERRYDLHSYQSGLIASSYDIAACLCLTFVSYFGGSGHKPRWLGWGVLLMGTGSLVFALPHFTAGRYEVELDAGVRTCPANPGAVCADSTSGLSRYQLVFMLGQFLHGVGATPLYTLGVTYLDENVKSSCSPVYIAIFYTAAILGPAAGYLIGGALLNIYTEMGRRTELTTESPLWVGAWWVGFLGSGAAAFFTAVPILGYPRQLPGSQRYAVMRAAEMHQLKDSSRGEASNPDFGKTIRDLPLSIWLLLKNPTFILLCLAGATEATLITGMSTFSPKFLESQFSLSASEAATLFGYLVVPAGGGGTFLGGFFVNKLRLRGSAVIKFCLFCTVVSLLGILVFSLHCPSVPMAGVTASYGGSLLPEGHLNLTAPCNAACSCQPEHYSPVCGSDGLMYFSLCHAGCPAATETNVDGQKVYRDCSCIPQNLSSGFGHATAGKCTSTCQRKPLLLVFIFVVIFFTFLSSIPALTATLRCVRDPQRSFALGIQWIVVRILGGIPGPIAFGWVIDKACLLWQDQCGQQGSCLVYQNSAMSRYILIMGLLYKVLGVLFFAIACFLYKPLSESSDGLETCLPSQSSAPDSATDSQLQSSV
Chain of UniProt Q13487 (Q13487 whole entry, looked up): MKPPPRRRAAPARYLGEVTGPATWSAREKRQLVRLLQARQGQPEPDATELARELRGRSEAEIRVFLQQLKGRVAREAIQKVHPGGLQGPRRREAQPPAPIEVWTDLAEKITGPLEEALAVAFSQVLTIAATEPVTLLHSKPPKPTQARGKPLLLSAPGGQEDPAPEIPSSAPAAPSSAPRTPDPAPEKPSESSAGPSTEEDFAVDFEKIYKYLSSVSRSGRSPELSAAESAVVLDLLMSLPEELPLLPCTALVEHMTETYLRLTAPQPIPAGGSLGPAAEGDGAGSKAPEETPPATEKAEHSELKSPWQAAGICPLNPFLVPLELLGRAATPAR
Chain of UniProt O75182 (O75182 whole entry, looked up): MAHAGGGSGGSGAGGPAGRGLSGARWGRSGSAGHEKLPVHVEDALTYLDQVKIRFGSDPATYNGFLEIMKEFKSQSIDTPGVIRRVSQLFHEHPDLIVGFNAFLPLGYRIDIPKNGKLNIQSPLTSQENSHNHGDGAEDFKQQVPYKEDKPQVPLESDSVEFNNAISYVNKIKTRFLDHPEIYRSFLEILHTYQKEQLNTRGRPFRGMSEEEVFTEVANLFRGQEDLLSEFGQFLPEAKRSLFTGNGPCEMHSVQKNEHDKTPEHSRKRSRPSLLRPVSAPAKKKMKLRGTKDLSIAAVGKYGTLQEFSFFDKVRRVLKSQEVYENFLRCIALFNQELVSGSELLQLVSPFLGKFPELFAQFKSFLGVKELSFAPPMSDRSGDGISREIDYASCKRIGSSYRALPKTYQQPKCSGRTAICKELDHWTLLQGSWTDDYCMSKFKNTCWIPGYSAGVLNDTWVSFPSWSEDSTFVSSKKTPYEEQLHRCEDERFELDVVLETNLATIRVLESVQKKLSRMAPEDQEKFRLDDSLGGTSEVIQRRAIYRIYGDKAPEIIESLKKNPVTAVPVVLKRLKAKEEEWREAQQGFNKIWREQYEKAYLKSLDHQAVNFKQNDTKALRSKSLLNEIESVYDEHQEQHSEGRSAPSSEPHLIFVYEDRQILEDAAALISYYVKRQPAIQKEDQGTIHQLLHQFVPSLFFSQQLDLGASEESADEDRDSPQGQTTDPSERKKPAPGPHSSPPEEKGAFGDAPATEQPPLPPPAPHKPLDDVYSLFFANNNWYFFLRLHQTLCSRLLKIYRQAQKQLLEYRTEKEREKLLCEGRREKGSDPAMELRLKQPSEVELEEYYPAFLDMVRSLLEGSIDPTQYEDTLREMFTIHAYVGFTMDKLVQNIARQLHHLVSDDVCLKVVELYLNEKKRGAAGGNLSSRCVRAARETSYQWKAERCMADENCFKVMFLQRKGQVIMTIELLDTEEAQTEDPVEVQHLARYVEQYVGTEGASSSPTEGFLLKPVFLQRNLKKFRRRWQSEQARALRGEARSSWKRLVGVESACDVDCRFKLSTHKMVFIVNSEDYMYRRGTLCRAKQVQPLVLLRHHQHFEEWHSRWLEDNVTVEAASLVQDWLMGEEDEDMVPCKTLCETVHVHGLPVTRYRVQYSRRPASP
Chain of UniProt O60225 (O60225 whole entry, looked up): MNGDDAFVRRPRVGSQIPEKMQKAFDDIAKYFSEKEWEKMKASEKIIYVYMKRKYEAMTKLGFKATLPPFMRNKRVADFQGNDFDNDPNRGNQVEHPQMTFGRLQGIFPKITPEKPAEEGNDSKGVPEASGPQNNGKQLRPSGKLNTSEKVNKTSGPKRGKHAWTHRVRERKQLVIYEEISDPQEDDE

Row | Target | log2 fold change (lapatinib) | log2 fold change (pictilisib) | log2 fold change (crizotinib) | log2 fold change [1] | log2 fold change (duvelisib) | log2 fold change (gandotinib) | log2 fold change (tozasertib) | log2 fold change (doramapimod) | log2 fold change (bafetinib) | log2 fold change [2]
1 | SYNRG (UniProt Q9UMZ2) | 0.022 | -0.016 | 0.016 | 0.043 | -0.041 | -0.037 | 0.024 | -0.023 | -0.032 | -0.044
2 | SRRT (UniProt Q9BXP5) | 0.005 | -0.029 | -0.055 | 0.059 | -0.007 | -0.072 | 0.032 | 0.066 | -0.023 | -0.018
3 | SLC22A18 (UniProt Q96BI1) | 0.072 | 0.026 | -0.064 | -0.094 |  | 0.147 | -0.004 | 0.032 | -0.001 | 0.033
4 | SMG6 (UniProt Q86US8) | 0.009 | -0.032 | 0.028 | -0.097 | -0.1 | 0.025 | -0.096 | 0.051 | -0.049 | 0.039
5 | SLC30A6 isoform 2 (UniProt Q6NXT4) | 0.115 | -0.027 | 0.009 | -0.095 |  | 0.048 | 0.114 | -0.058 | 0.034 | 0.116
6 | STK36 (UniProt Q9NRP7) | -0.213 | -0.007 | -0.833 | -0.551 | 0.191 | 0.284 | 0 | 0.202 | -0.322 | 0.398
7 | SPPL2A (UniProt Q8TCT8) | -0.002 | -0.059 | -0.127 | -0.302 |  | -0.093 | 0.082 | -0.032 | -0.127 | 0.1
8 | STK24 (UniProt B4DR80) | 0.006 | 0 | 0.044 | 0.034 | -0.016 | 0.089 | 0.001 | -0.054 | 0.004 | 0
9 | SNRNP40 (UniProt Q96DI7) | -0.014 | 0.063 | -0.042 | -0.075 | -0.006 | 0.167 | 0.015 | 0.121 | 0.011 | 0.089
10 | STK38L (UniProt Q9Y2H1) |  |  | -0.059 |  | -0.007 |  | -0.009 | -0.025 |  | 
11 | SMC1B isoform 3 (UniProt Q8NDV3) | 0 | -0.037 | -0.019 |  | 0.015 |  | 0.26 | -0.036 | -0.093 | 
12 | SPAG1 (UniProt Q07617) | -0.058 | 0.17 | 0 |  |  |  |  | -0.025 | -0.265 | 
13 | SMARCA4 isoform 4 (UniProt P51532) | -0.072 |  | 0 | 0.024 | -0.068 | -0.007 | 0.136 | -0.048 |  | -0.012
14 | TAF11 (UniProt Q15544) | 0.003 |  | -0.085 | -0.036 | -0.06 | 0.026 | 0.102 | 0.023 |  | 0
15 | TARDBP (UniProt K7EN94) |  |  |  |  |  |  | 0.257 |  |  | 
16 | SHB (UniProt Q15464) | -0.07 |  | -0.044 | -0.305 | -0.034 | 0.186 |  | 0.028 |  | -0.129
17 | STK26 isoform 3 (UniProt Q9P289) |  |  | 0.095 |  | 0.008 |  | -0.001 | -0.416 |  | 
18 | SLC40A1 (UniProt Q9NP59) | -0.019 |  | 0.111 | -0.164 | 0.099 | 0.054 | -0.035 | -0.056 |  | 0.018
19 | STK17A (UniProt Q9UEE5) |  |  |  | 0.315 |  | -0.001 |  |  |  | -0.197
20 | SZT2 (UniProt Q5T011) | 0.275 | 0.189 |  | -0.108 | -0.081 | -0.17 | -0.097 |  | -0.214 | 0.22
21 | SNAPC2 (UniProt Q13487) |  | 0.08 | -0.007 | 0.024 | -0.129 | 0.01 |  | 0.03 | -0.537 | -0.033

Row | Target | log2 fold change (lapatinib) | log2 fold change (pictilisib) | log2 fold change (crizotinib) | log2 fold change [1] | log2 fold change (duvelisib) | log2 fold change (gandotinib) | log2 fold change (tozasertib) | log2 fold change (doramapimod) | log2 fold change (bafetinib) | log2 fold change [2]
22 | SRC isoform 2 (UniProt P12931) | -0.001 | -0.078 |  | 0.151 | 0.001 | 0.061 | 0.098 |  | -0.153 | -0.015
23 | SKP2 (UniProt Q13309) | -0.275 |  | -0.159 | -0.098 | -0.024 | -0.075 | -0.096 | -0.024 |  | 0.104
24 | SLU7 (UniProt O95391) |  | 0.006 | 0.054 | -0.187 | 0.06 | 0.255 | 0.028 | -0.099 | -0.267 | 0.367 (active)
25 | STK17B (UniProt O94768) |  |  | -0.255 |  | 0 |  |  | -0.117 |  | 
26 | SSX5 isoform 2 (UniProt O60225) | 0.042 | 0.082 |  | -0.476 |  | 0.092 | 0.085 |  | -0.04 | 0.183
27 | SMYD3 (UniProt Q9H7B4) | 0.017 | -0.018 | -0.146 |  | 0.062 |  | 0.023 | 0.053 | -0.062 | 
28 | SHC1 (UniProt P29353) |  |  |  | 0.029 |  | -0.033 |  |  |  | 0.009
29 | SLC12A6 isoform 2 (UniProt Q9UHW9) | -0.019 |  | -0.051 |  | -0.023 |  | 0.068 | 0.054 |  | 
30 | SYK (UniProt P43405) | -0.086 | 0.017 |  | -0.479 (active) | 0.004 | 0.272 | 0.002 | 0.021 | -0.236 | 0.261
31 | SNAP23 isoform 2 (UniProt O00161) | 0.075 |  |  | 0.188 |  | -0.054 | -0.185 |  |  | -0.163
32 | STAR (UniProt P49675) |  |  | -0.123 | 0.117 | 0.017 | 0.156 | 0.063 | 0.019 |  | 0.142
33 | SLC35A3 isoform 2 (UniProt Q9Y2D2) | -0.097 |  | -0.267 | -1.02 (active) |  | 0.215 | 0.032 | 0.095 |  | 0.332
34 | SLC25A36 (UniProt Q96CQ1) | -0.019 |  | 0.022 | 0.029 | -0.122 | 0.024 | -0.09 | -0.011 |  | -0.006
35 | SLCO4A1 (UniProt Q96BD0) |  | -0.687 (active) |  | 0.016 |  | 0.062 |  |  | -0.334 | 0.012
36 | STAU1 isoform 3 (UniProt O95793) |  | 0.048 | 0.049 | -0.298 |  | 0.112 |  | 0.269 | -0.086 | 0.078
37 | SIN3B (UniProt O75182) |  |  | -0.057 | -0.318 |  | 0.116 | -0.095 | 0.584 |  | -0.611
38 | SMC4 (UniProt C9JJ64) |  | 0.006 |  |  |  |  |  |  | -0.251 | 
39 | SLC41A1 (UniProt Q8IVJ1) | -0.059 |  | 0.141 | -0.09 |  | 0.136 | -0.016 | 0.01 |  | 0.113
40 | SMPD2 (UniProt O60906) | 0.015 |  |  | 0.106 | 0.107 | -0.051 | -0.031 |  |  | 0.03
41 | STMN3 (UniProt Q9NZ72) | -0.017 | -0.08 | 0.009 |  | -0.023 |  | -0.023 | -0.003 | 0.041 | 
42 | SNRPD2 (UniProt K7EJB5) | 0.005 |  | -0.202 |  | 0.014 |  | 0.051 | 0.105 |  | 
